Source: PubChem
A selection: hits, their analogues and other compounds. The true share with any hit is near 4%.
TWEAK-Fn14 inh = inhibitors of TWEAK-Fn14 interaction signaling. TWEAK-stimulated Fn14 reporter cells, luciferase luminescence, 8 h. inhibition, % at 10 µM. actives 2% (n = 360,000); in the data active = inhibition above about 50%
TROY signal inh = blocks TROY-dependent signaling in reporter cells; AID 1347056; inhibition, % at 10 µM; actives 0.98% (n = 360,000); Q293 LMP1-TROYcd NF-kB luciferase reporter, 4 h;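 active = compounds whose plate-normalised and pattern-corrected inhibition of the luciferase reporter signal at the single screening dose is 50% or more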
CF NFkB block = cystic fibrosis NF-kB activation inhibition; KKLEB NF-kB-GFP reporter, PAF-induced, GFP fluorescence overnight; AID 588850; actives 0.86% (n = 360,000); inhibition, % at 5 µM;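 active = at least 50% inhibition at 5 µM, scaled per plate between neutral and stimulator controls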;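 also: PAF is a Pseudomonas aeruginosa culture filtrate used as stimulus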
KKLEB cytotox = counter-screen for CF NF-kB inhibitors: cytotoxicity; actives 0.36% (n = 360,000); KKLEB CF airway cells viability, ATPlite luminescence, overnight; hits give low values; cells stimulated with P. aeruginosa culture filtrate; activity change (cytotoxicity), % at 5 µM;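 active = corrected activity change at or below -50% at 5 µM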
Peg3 promoter = inhibitors of Peg3 promoter | inhibition, % at 20 µM | actives 1.7% (n = 360,000) | AID 588405 | HeLa PEG-Prom luciferase reporter, luminescence, overnight;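 active = inhibition of at least 50% at 20 µM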
HIF-2a inh = inhibitors of HIF-2a; 786-0 RCC cells HIF-2a reporter, luciferase luminescence, overnight; inhibition, % at 18.8 µM; actives 0.72% (n = 360,000);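 active = inhibition of the luminescence signal of 40% or more relative to plate controls, in a single-dose primary screen at 18.75 µM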
Of the large screens only hits and unclear results are named; the others gave an inactive call.

CCCCCCCCNS(=O)(=O)CCNCc1ccc(OC)cc1	Peg3 promoter 61.1
CCOc1cc(/C=N/NC(=O)c2ccc(CN3CCOCC3)cc2)ccc1OCc1ccccc1	TWEAK-Fn14 inh 70, TROY signal inh 51
O=C(Nc1ccc(-c2cn3ccsc3n2)cc1)C1COc2ccccc2O1 (centres undefined)	TROY signal inh 57
c1cnc2ccc(-c3ccc4ncccc4c3)cc2c1	CF NFkB block 58.2
O=C(N/N=C/c1ccc(F)cc1)c1c(O)c2ccccc2[nH]c1=O	none
CCCn1nc(C(=O)NNC(=O)CSC(C)C(=O)Nc2cc(C)on2)c2ccccc2c1=O (centres undefined)	none
CC1CCC(NC(=O)CSc2nnc(-c3cccnc3)o2)CC1 (centres undefined)	none
OCC1OCOC2C(CO)OCOC12 (centres undefined)	none
CN(C)CC1CC/C(=C\c2ccc(O)cc2)C1=O (centres undefined)	Peg3 promoter 97.8, HIF-2a inh 88.1
COCCN(CC(=O)Nc1cccc(C)c1C)C(=O)c1cc(-c2ccncc2)nc2ccccc12	none
OC(COCC(F)(F)C(F)(F)C(F)(F)C(F)F)Cn1c2ccc(Cl)cc2c2cc(Cl)ccc21 (centres undefined)	TWEAK-Fn14 inh 64.4, TROY signal inh 56.5, Peg3 promoter 63.2
OC[C@@H]1CN(Cc2ccc3c(c2)OCO3)C[C@H](n2cnc3c(NCc4ccc(F)cc4)ncnc32)O1	none
CC(NC(=O)COC(=O)c1ccc(CO)cc1)C1CC2CCC1C2 (centres undefined)	none
CCn1ncc(S(=O)(=O)Nc2cc(Cl)ccc2C)c1C	none
CCCCN1C(C)=CC(=C2C(=O)c3ccccc3C2=O)C=C1C	TWEAK-Fn14 inh 53, TROY signal inh 60
O=[N+]([O-])c1cccc(-c2nc(-c3cccs3)c(-c3cccs3)[nH]2)c1	TWEAK-Fn14 inh 57.9
CCCCCCCOC(=O)C[N+](C)(C)CCOC1CC2CCC1(C)C2(C)C (centres undefined)	TROY signal inh 63.1, Peg3 promoter 99.2
CNC(=O)c1c(NC(=O)c2ccc(S(=O)(=O)N3CCCCC3)cc2)sc2c1CCN(C(C)C)C2	none
COc1ccc(C(C)(C)C)cc1NC(=O)c1cccc(S(=O)(=O)N2CCN(C(C)=O)CC2)c1	none
Cc1nn(C)c(C(=O)Nc2ccc(S(=O)(=O)NC34CC5CC(CC(C5)C3)C4)cc2)c1Br	TROY signal inh 51.5
Cc1ccccc1N(CC(=O)NCc1ccc2c(c1)OCO2)C(=O)CCC(=O)Nc1ccccn1	none
CNc1nc(NCc2cccc(OC)c2)c2sccc2n1	none
COc1ccc(Cl)cc1-c1cc(C(=O)Nc2ccc(C)c(NS(C)(=O)=O)c2)[nH]n1	TWEAK-Fn14 inh 72.3, TROY signal inh 52.9, Peg3 promoter 69.4
C#Cc1cccc(Nc2nc(NCc3ccccc3)nc3ccsc23)c1	TWEAK-Fn14 inh 69.3
COC(=O)CCC(NS(=O)(=O)OCC(Cl)(Cl)Cl)c1ccccc1 (centres undefined)	none
COc1ccc(OC)c(N/C=C/C(=O)c2ccccc2)c1	TWEAK-Fn14 inh 100.7, TROY signal inh 80.7, KKLEB cytotox -88.4, Peg3 promoter 73.2, HIF-2a inh 63.0
C=CCN1c2ccccc2[C@]23C[C@@H](C(=O)OC)N(C(=O)c4cccs4)C2=NC(C(=O)OC)=C(C(=O)OC)[C@H]13	Peg3 promoter 75
Cc1cc(C)nc(SCC(=O)N(C)CC(=O)Nc2c(Cl)cccc2Cl)n1	none
CCNC(=O)C1(C)CCCN1C(=O)c1cnc2ccccc2n1 (centres undefined)	none
Cc1ccc2nc(-c3ccccn3)[nH]c2c1	TWEAK-Fn14 inh 79.8
CC1CCN(CCCCOc2ccc(C(C)(C)C)cc2)CC1	none
CC(=O)Oc1ccc(C(=O)Nc2ccccc2NC(=O)c2ccc(OC(C)=O)cc2)cc1	none
CCOc1cc(/C=N/NC(=O)c2nn(C)cc2Br)ccc1OCc1ccccc1Cl	TWEAK-Fn14 inh 57
Cc1nn(S(=O)(=O)c2ccccc2)c(C)c1S(=O)(=O)N1CCOCC1	none
C/C(=N\NC(=O)C1COc2ccccc2O1)c1ccc(C)o1 (centres undefined)	none
CCOc1cc(/C=C2/NC(=S)NC2=O)ccc1OCc1ccc([N+](=O)[O-])cc1	Peg3 promoter 50.8
O=c1oc2ccccc2cc1-c1cn2cccnc2n1	none
COc1ccc(-c2csc(Nc3cc(C)ccn3)n2)cc1OC	none
COc1ccc(C(=O)/C=C/c2ccccc2)c(OC)c1	TWEAK-Fn14 inh 58.5, Peg3 promoter 68.0
COC(=O)[C@@]12C[C@@H](CC(=O)NCc3cccc(C(F)(F)F)c3)C(=O)N(CCc3ccc(OC)c(OC)c3)C1=CCC(C)(C)C2	none (no result: TWEAK-Fn14 inh, TROY signal inh, CF NFkB block, KKLEB cytotox, Peg3 promoter)
CC(C)c1cc(C(=O)N2CCN(C(c3ccccc3)c3ccccc3)CC2)no1	TROY signal inh 60.3
O=S(=O)(Nc1c(S(=O)(=O)c2ccccc2)c2nc3ccccc3nc2n1C1CCCCC1)c1ccccc1	TWEAK-Fn14 inh 98.0, TROY signal inh 64.3
O=C(COc1ccc(Br)cc1)NNC(=O)c1cc(S(=O)(=O)N2CCOCC2)ccc1Cl	none
NC(Cc1ccc(C(F)(F)F)cc1)c1csc(NC(=O)Nc2ccccc2Cl)n1 (centres undefined)	Peg3 promoter 89
COc1cccc(Nc2nc(N)c([N+](=O)[O-])c(NCc3ccccc3)n2)c1	TWEAK-Fn14 inh 51.1
O=C(Nc1cccnc1)c1cc(-c2ccc3c(c2)OCO3)on1	TWEAK-Fn14 inh 76.8
Cc1ccc(NC2CCCN(C(=O)c3ccc4[nH]ccc4c3)C2)cc1C (centres undefined)	none
CC(C)N1C/C(=C/c2cccnc2)C(=O)/C(=C/c2cccnc2)C1	none
c1ccc(-n2nnc3c(N4CCOCC4)ncnc32)cc1	TWEAK-Fn14 inh 87
CC1(C)CC(=O)C(C(O)c2ccccc2)C(C)(C)N1 (centres undefined)	none
COc1ccc(C(=S)N2CCOCC2)cc1OC(=O)c1ccc([N+](=O)[O-])cc1[N+](=O)[O-]	TWEAK-Fn14 inh 100
CN(C)c1ccc(Cc2cc3c(O)ccc(O)c3cc(Cc3ccc(N(C)C)cc3)c2=O)cc1	HIF-2a inh 48
Cc1c(Cl)cccc1N1C(=O)CC(Sc2ccccc2N)C1=O (centres undefined)	none
CCCCc1ccc(NC(=O)c2cnccn2)cc1	TWEAK-Fn14 inh 64
Cc1cc(/C=N/n2cnnc2)c(C)n1-c1ccc(OCc2ccc(Cl)cc2Cl)cc1	TWEAK-Fn14 inh 61.0, TROY signal inh 77.5, HIF-2a inh 80.8
Cc1cc(/C=N/n2cnnc2)c(C)n1-c1ccc(Cl)cc1	none
Brc1ccc(-c2noc(-c3ccccn3)n2)o1	none
CC(CC(=O)Nc1ccc2c(c1)c(=O)n(C)n2-c1cccs1)c1ccccc1 (centres undefined)	none
NC(Cc1ccc(C(F)(F)F)cc1)c1csc(Nc2cc(Oc3ccccc3)ncn2)n1 (centres undefined)	CF NFkB block 91, KKLEB cytotox -94, Peg3 promoter 106
CC(C)CC(N)c1csc(Nc2ccc(C(F)(F)F)cn2)n1 (centres undefined)	Peg3 promoter 101.7
COc1ccc(-c2cc3nc(NCCN4CCCC4)n(C)c(=O)c3s2)cc1OC	none
O=S1(=O)CC(N2CCN(CCO)CC2)CN1Cc1cn(Cc2ccc(F)cc2)nn1 (centres undefined)	none (no result: CF NFkB block, KKLEB cytotox, Peg3 promoter)
